Experimental data as given in PubChem BioAssay (Tox21).
Records with an inconclusive call do not appear. Some structures have more than one record in an assay (separate samples or runs), and their calls can disagree. Calls of active or inactive are those of the source. Unless noted, calls follow the shape of the dose curve; as a rule, active = well fitted curve in the direction sought with a large enough effect in the repeat runs; inconclusive = weak or mixed curves; inactive = no such curve, though single readings can be large; an effect the other way counts as inactive or inconclusive.

Assays:
[1] = qHTS assay for small molecules that induce genotoxicity in human embryonic kidney cells expressing luciferase-tagged ATAD5 (AID 651632); also: nearly all actives have a fitted effect of over 15% in size
Method in brief: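 Test compounds were delivered by pin tool onto HEK293T reporter cells (2,000/well) expressing ATAD5 fused to luciferase. After 16 hr at 37C, 5% CO2, Amplite was added for 30 min at room temperature and luminescence was measured.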

[2] = qHTS assay for small molecule agonists of the p53 signaling pathway - cell viability (AID 651633; calls by dose curve;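 also: p53RE-bla HCT reporter cells with a stable beta-lactamase p53 reporter; series mostly up to about 83 µM; nearly all actives have a fitted effect of over 30% in size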)
Method in brief: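 Viability counter-read: CellTiter-Glo luminescence (30 min, room temperature) in the same p53RE-bla plates. These plates had been exposed to compounds for 16 h at 37 C.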

[3] = qHTS assay for small molecules that induce genotoxicity in human embryonic kidney cells expressing luciferase-tagged ATAD5 - cell viability (AID 651634; calls by dose curve; also: nearly all actives have a fitted effect of over 25% in size)
Method in brief: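 Quantitative high-throughput format. HEK293T cells expressing ATAD5 fused to luciferase were plated at 2,000 cells/well and treated 15.5 hr with compound versus DMSO. Viability was determined by fluorescent live-cell protease substrate, 30 min at 37C.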

[4] = qHTS assay for small molecule disruptors of the mitochondrial membrane potential - cell viability (AID 720634; calls by dose curve;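 also: human HepG2 liver cancer cells; series mostly up to about 83 µM; nearly all actives have a fitted effect of over 20% in size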)
Method in brief: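 Same-well counter-screen: following the MMP dye addition, CellTiter-Glo was added to 1 hr compound-treated HepG2 cells and luminescence read after 30 min at room temperature.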

[5] = qHTS assay for small molecule disruptors of the mitochondrial membrane potential (AID 720635); also: potency is read from the fitted curve at half-maximal effect
Method in brief: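 Mitochondrial membrane potential tracked with Mito-MPS dye, red aggregates (ex 540/em 590 nm) against green monomers (ex 490/em 535 nm). Compound treatment 1 hr at 37C, dye 30 min in HepG2.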

[6] = qHTS assay to test for compound auto fluorescence at 590 nm (red) in HepG2 cells (AID 720674)
Method in brief: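 We screened compounds on adherent HepG2 cells, incubating them for an hour at 37 C in 5% CO2 before reading emission at 590 nm under 540 nm excitation; values reflect equivalence to Rose Bengal sodium fluorescence.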

[7] = qHTS assay to test for compound auto fluorescence at 460 nm (blue) in HEK293 cells (AID 720678)
Method in brief: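 Triamterene serves as the blue fluorophore standard. Compound signal at 405/460 nm is read in HEK293 wells (2,000 cells, 10% dialyzed FBS) after overnight treatment at 37C.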

[8] = qHTS assay to test for compound auto fluorescence at 590 nm (red) in HEK293 cells (AID 720679)
Method in brief: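 We plated HEK293 cells in 10% dialyzed FBS medium, let them adhere for 4-5 hr, then added 23 nL compound. Overnight at 37C and 5% CO2 preceded fluorescence measurement at 540/590nm.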

[9] = qHTS assay to test for compound auto fluorescence at 535 nm (green) in HEK293 cells (AID 720680)
[10] = qHTS assay to test for compound auto fluorescence at 460 nm (blue) in HEK293 cell free culture (AID 720681)
Method in brief: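 Blue fluorescence (Ex 405/Em 460 nm, triamterene-equivalent) was read immediately after pin transfer of compound or DMSO into medium (DMEM, 10% FBS) without cells.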

[11] = qHTS assay to test for compound auto fluorescence at 535 nm (green) in HEK293 cell free culture (AID 720682)
Method in brief: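 Intrinsic compound fluorescence is measured in culture medium containing 10% FBS, with excitation at 485 nm and detection at 535 nm, referenced to fluorescein.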

[12] = qHTS assay to test for compound auto fluorescence at 590 nm (red) in HEK293 cell free culture (AID 720683)
Method in brief: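 Red-channel autofluorescence of compounds in culture medium (DMEM, 10% FBS), no cells, measured at 540/590 nm. Rose Bengal sodium is the reference fluorophore for equivalence.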

[13] = qHTS assay to test for compound auto fluorescence at 590 nm (red) in HepG2 cell free culture (AID 720684)
Method in brief: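 Cell-free; medium MEM + 10% FBS; compound or DMSO added by pintool; read Ex 540/Em 590 nm; Rose Bengal sodium as red reference fluorophore.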

[14] = qHTS assay to test for compound auto fluorescence at 460 nm (blue) in HepG2 cell free culture (AID 720685)
Method in brief: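 Cell-free plates of MEM plus 10% FBS received 23 nL compound or DMSO vehicle; blue-channel (405/460 nm) intensity scored against triamterene as reference fluorophore.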

[15] = qHTS assay to test for compound auto fluorescence at 535 nm (green) in HepG2 cell free culture (AID 720686)
[16] = qHTS assay to test for compound auto fluorescence at 460 nm (blue) in HepG2 cells (AID 720687)
Method in brief: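 Blue-channel autofluorescence (Ex/Em 405/460 nm, triamterene-equivalent) was measured after 1 hr compound exposure at 37 C, 5% CO2. Cells were HepG2, plated overnight at 37 C in MEM plus 10% FBS.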

[17] = biological target: Glucocorticoid receptor (Homo sapiens) (UniProt P04150); test: qHTS assay to identify small molecule agonists of the glucocorticoid receptor (GR) signaling pathway (AID 720691; active = well fitted activation curve with a large enough effect in the signal ratio in the repeat runs, not every such curve was filed as active; the % refers to the signal ratio)
Sequence of Glucocorticoid receptor (Homo sapiens) (P04150 whole entry, looked up): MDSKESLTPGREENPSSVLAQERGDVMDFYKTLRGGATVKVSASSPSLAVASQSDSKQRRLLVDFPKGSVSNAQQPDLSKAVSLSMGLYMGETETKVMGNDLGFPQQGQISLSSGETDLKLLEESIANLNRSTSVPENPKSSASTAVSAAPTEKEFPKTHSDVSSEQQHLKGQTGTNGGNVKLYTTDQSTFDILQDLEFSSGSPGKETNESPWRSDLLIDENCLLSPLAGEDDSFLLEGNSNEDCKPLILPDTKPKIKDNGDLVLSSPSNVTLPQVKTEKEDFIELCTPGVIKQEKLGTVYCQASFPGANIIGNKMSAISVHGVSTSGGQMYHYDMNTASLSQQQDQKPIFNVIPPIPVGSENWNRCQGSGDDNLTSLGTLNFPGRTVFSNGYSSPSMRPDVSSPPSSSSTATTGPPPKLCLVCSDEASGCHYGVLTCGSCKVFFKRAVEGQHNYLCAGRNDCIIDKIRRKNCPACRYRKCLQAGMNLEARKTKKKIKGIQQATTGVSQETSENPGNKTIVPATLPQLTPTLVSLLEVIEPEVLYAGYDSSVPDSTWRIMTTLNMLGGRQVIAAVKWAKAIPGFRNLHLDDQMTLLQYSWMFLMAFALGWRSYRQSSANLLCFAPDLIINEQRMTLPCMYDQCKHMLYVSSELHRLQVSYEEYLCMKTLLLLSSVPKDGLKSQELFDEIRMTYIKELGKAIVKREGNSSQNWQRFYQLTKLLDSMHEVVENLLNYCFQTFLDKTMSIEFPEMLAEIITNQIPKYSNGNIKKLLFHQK
Method in brief: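 A HeLa cervical cancer line expressing GR and a glucocorticoid response element-driven beta-lactamase gene is treated with compounds for 18 h; LiveBLAzer B/G FRET substrate is then applied and fluorescence read.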

[18] = biological target: Glucocorticoid receptor (Homo sapiens) (UniProt P04150); test: qHTS assay to identify small molecule antagonists of the glucocorticoid receptor (GR) signaling pathway (AID 720692; active = well fitted inhibition curve with a large enough effect in the signal ratio in the repeat runs, not every such curve was filed as active; the % refers to the signal ratio)
Method in brief: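 GRE-bla HeLa line, dex-stimulated (5 nM final). Compound exposure 18 h, 37 C. Beta-lactamase FRET read after 2 h RT substrate.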

[19] = qHTS assay for small molecule agonists of the p53 signaling pathway (AID 651631; calls by dose curve; also: nearly all actives have a fitted effect of over 15% in size)
Method in brief: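 Fluorescence intensity from cleaved LiveBLAzer B/G substrate (2 h, room temperature) served as the signal. Beforehand, HCT-116 reporter cells bearing p53 response elements were treated 16 h at 37 °C with DMSO-dissolved compounds.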

[20] = qHTS assay to test for compound auto fluorescence at 535 nm (green) in HepG2 cells (AID 720675)
% is scaled to controls: 0 for no effect and ±100 for the full control effect.

CC(=O)c1ccc(O)cc1
inactive: outcome [1] | outcome [2] | Potency [3] | Potency [4] | Potency [5] | outcome [6] | outcome [7] | outcome [8] | outcome [9] | outcome [10] | outcome [11] | outcome [12] | outcome [13] | outcome [14] | outcome [15] | outcome [16] | outcome [17] | Potency [18]

CCNc1ccccc1
24.8 µM (active) and inactive: Potency [5]
inactive: outcome [19] | outcome [2] | Potency [3] | Potency [4] | outcome [6] | outcome [7] | outcome [9] | outcome [10] | outcome [11] | outcome [12] | outcome [13] | outcome [14] | outcome [15] | outcome [16]

O=C(O)c1ccc(C(=O)O)c(C(=O)O)c1
inactive: outcome [1] | outcome [2] | Potency [3] | Potency [4] | Potency [5] | outcome [6] | outcome [20] | outcome [7] | outcome [8] | outcome [9] | outcome [10] | outcome [11] | outcome [12] | outcome [13] | outcome [14] | outcome [15] | outcome [16] | outcome [17] | Potency [18]

CN/C(=C\[N+](=O)[O-])NCCSCc1csc(CN(C)C)n1
inactive: outcome [1] | outcome [2] | Potency [3] | Potency [4] | Potency [5] | outcome [6] | outcome [20] | outcome [7] | outcome [9] | outcome [10] | outcome [11] | outcome [12] | outcome [13] | outcome [14] | outcome [15] | outcome [16] | outcome [17] | Potency [18]

CCCCCCCCCCCCCCCCO
inactive: outcome [1] | outcome [2] | Potency [3] | Potency [4] | Potency [5] | outcome [6] | outcome [7] | outcome [9] | outcome [10] | outcome [11] | outcome [12] | outcome [13] | outcome [14] | outcome [15] | outcome [17] | Potency [18]

OCc1ccccc1
inactive: outcome [1] | outcome [2] | Potency [3] | Potency [4] | Potency [5] | outcome [6] | outcome [20] | outcome [7] | outcome [8] | outcome [9] | outcome [10] | outcome [11] | outcome [12] | outcome [13] | outcome [14] | outcome [15] | outcome [16] | outcome [17] | Potency [18]

CCCCCCCCCCO
inactive: outcome [1] | outcome [2] | Potency [3] | Potency [4] | Potency [5] | outcome [6] | outcome [7] | outcome [9] | outcome [10] | outcome [11] | outcome [12] | outcome [13] | outcome [14] | outcome [15] | outcome [16] | outcome [17] | Potency [18]

Clc1ccccn1
inactive: outcome [1] | outcome [2] | Potency [3] | Potency [4] | Potency [5] | outcome [6] | outcome [20] | outcome [7] | outcome [8] | outcome [9] | outcome [10] | outcome [11] | outcome [12] | outcome [13] | outcome [14] | outcome [15] | outcome [16]

CCc1ccccc1CC
inactive: outcome [1] | outcome [2] | Potency [3] | Potency [4] | ratio activity, negative = MMP loss [5] 5.07% [at 17.9 µM] | outcome [6] | outcome [20] | outcome [7] | outcome [8] | outcome [9] | outcome [10] | outcome [11] | outcome [12] | outcome [13] | outcome [14] | outcome [15] | outcome [17] | Potency [18]
